Data taken from PubChem BioAssay (NCI).
Values joined by “and” are separate entries in the source; they are usually repeats but may differ in a detail not shown here. Equal values may be shown once. The panel holds about 79,000 compounds, 15% with a hit somewhere; the sample as a whole holds those more often. Active and inactive are the calls of the source. Cut-off read from the data, not from the text of the source: active = growth inhibition above about 70%; inactive = the rest.

Assays:
[1] = NCI Yeast Anticancer Drug Screen. Data for the mec2-1 strain (AID 157); details: S. cerevisiae mec2-1 strain, active compounds read high
How it was run: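 Compounds were applied to mec2-1 yeast cells. Their growth was then compared with that of vehicle-treated cultures to give growth inhibition.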

[2] = NCI Yeast Anticancer Drug Screen. Data for the sgs1 mgt1 strain (AID 161);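 note: 0% = growth of cultures given vehicle only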; details: S. cerevisiae sgs1 mgt1 strain, active compounds read high
How it was run: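 Compounds are added to genetically altered yeast, and growth is compared with cultures given vehicle alone to give percent inhibition.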

[3] = NCI Yeast Anticancer Drug Screen. Data for the cln2 rad14 strain (AID 165);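 note: 0% = growth equal to vehicle treated cultures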; details: S. cerevisiae cln2 rad14 strain, active compounds read high
How it was run: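 Strain: cln2 rad14 yeast, altered in cell cycle control and DNA damage repair. Read-out: growth inhibition vs vehicle.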

[4] = NCI Yeast Anticancer Drug Screen. Data for the bub3 strain (AID 167); details: S. cerevisiae bub3 mutant strain, active compounds read high
How it was run: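 Screening used yeast with an engineered genetic alteration affecting cell cycle control. Compound-exposed cultures were compared with vehicle cultures, and reduced growth was taken as inhibition.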

[5] = NCI Yeast Anticancer Drug Screen. Data for the mlh1 rad18 strain (AID 175); details: S. cerevisiae mlh1 rad18 strain growth inhibition, active compounds read high
How it was run: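 A repair-deficient yeast strain is exposed to test compound, and growth is scored relative to vehicle-treated controls.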

[6] = NCI Yeast Anticancer Drug Screen. Data for the rad50 strain (AID 155);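 note: 0% = growth of vehicle-only cultures of the same strain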; details: S. cerevisiae rad50 strain growth inhibition, active compounds read high
How it was run: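 Relative growth inhibition (compound vs vehicle) was measured in yeast with a defined repair-gene alteration.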

[7] = at 5.0 µM (retest, dose inferred, filed as 0.5)
[8] = at 50.0 µM (retest, dose inferred, filed as 5.0)

Measured: growth inhibition

COc1cccc2c1C(=O)c1c(O)c3c(c(O)c1C2=O)CC(O)(C(C)=O)CC3OC1CC(NCC2(O)OCC(O)C(O)C2O)C(O)C(C)O1 (stereo not drawn)
inactive: [1]; [7] 33% | [2]; [7] 38% | [3]; [7] 38% | [4]; [7] 27% | [5]; [7] 62%
active: [1]; [8] 98% | [1]; at 50.0 µM 86.5% | [2]; [8] 98% | [2]; at 50.0 µM 79.8% | [3]; [8] 94% | [3]; at 50.0 µM 73.3% | [4]; [8] 98% | [4]; at 50.0 µM 83.2% | [5]; [8] 97% | [5]; at 50.0 µM 87.9%

CCc1ccc(C(=O)O)c2ccccc12
inactive: [6]; [7] -8% | [6]; at 50.0 µM 68.1% | [2]; [7] -2% | [2]; at 50.0 µM 35.1% | [3]; [7] 8% | [3]; [8] 69% | [3]; at 50.0 µM 51.6% | [4]; [7] -6% | [4]; [8] 62% | [4]; at 50.0 µM 8.4% | [5]; [7] -1% | [5]; at 50.0 µM 51.6%
active: [6]; [8] 81% | [2]; [8] 72% | [5]; [8] 85%

NC(=S)n1nc(-c2ccccc2)c(N=Nc2ccccc2Cl)c1-c1ccccc1
inactive: [6]; [7] 3% | [1]; [7] 0% | [1]; [8] 58% | [1]; at 50.0 µM 55.5% | [3]; [7] 21% | [4]; [7] 16% | [5]; [7] 2%
active: [6]; [8] 84% | [6]; at 50.0 µM 94.8% | [3]; [8] 92% | [3]; at 50.0 µM 73.9% | [4]; [8] 92% | [4]; at 50.0 µM 93.7% | [5]; [8] 71% | [5]; at 50.0 µM 90.6%

COc1ccc(/C=C2\CCC(CN3CCOCC3)C2=O)cc1 (stereo not drawn)
active: [1]; [7] 92% | [1]; [8] 100% | [1]; at 50.0 µM 93.8% | [2]; [8] 99% | [2]; at 50.0 µM 93.2% | [3]; [8] 99% | [3]; at 50.0 µM 91.8% | [4]; [7] 96% | [4]; [8] 99% | [4]; at 50.0 µM 92.7% | [5]; [7] 89% | [5]; [8] 97% | [5]; at 50.0 µM 89.7%
inactive: [2]; [7] 55% | [3]; [7] 46%

Oc1ccc(-c2ccc3ccccc3c2)cc1
inactive: [6]; [7] 2% | [2]; [7] -3% | [3]; [7] 3% | [5]; [7] -2%
active: [6]; [8] 98% | [6]; at 50.0 µM 98.7% | [2]; [8] 98% | [2]; at 50.0 µM 99.2% | [3]; [8] 99% | [3]; at 50.0 µM 98.8% | [5]; [8] 99% | [5]; at 50.0 µM 99.1%

NC(N)=N/N=C(\c1ccc(F)cc1)c1ccc(C(F)(F)F)cc1
active: [6]; [8] 99% | [6]; at 50.0 µM 72.6% | [2]; [8] 99% | [2]; at 50.0 µM 80.5% | [3]; [8] 93% | [4]; [8] 99% | [4]; at 50.0 µM 83.7% | [5]; [8] 99% | [5]; at 50.0 µM 85.8%
inactive: [6]; [7] 5% | [2]; [7] -2% | [3]; [7] -4% | [3]; at 50.0 µM -12.7% | [4]; [7] -1% | [5]; [7] 0%

CC(C)N(C(=O)CC1(O)CCCCC1)C(C)C
active: [3]; at 50.0 µM 73.8%
inactive: [6]; [7] 2% | [6]; [8] -14% | [6]; at 50.0 µM -0.25% | [1]; [7] -5% | [1]; [8] 1% | [1]; at 50.0 µM -11.9% | [3]; [7] -6% | [3]; [8] 4% | [4]; [7] -1% | [4]; [8] 6% | [4]; at 50.0 µM -9.25% | [5]; [7] 0% | [5]; [8] -9% | [5]; at 50.0 µM 1.85%

Fc1ccc(NC(=S)SCc2ccccc2)cc1
inactive: [6]; [7] 4% | [6]; [8] 16% | [6]; at 50.0 µM 68.3% | [1]; [7] -2% | [1]; [8] 18% | [1]; at 50.0 µM 53.6% | [3]; [7] -7% | [3]; [8] 1% | [3]; at 50.0 µM 28.9% | [4]; [7] -4% | [4]; [8] 34% | [4]; at 50.0 µM 45.5% | [5]; [7] 0% | [5]; [8] 15%
active: [5]; at 50.0 µM 78.2%

CN(C)CCCc1ccc2oc3ccccc3c2c1
inactive: [6]; [7] 5% | [6]; [8] 65% | [2]; [7] 6% | [2]; [8] 54% | [2]; at 50.0 µM 48.6% | [3]; [7] 15% | [3]; [8] 34% | [3]; at 50.0 µM 27.1% | [4]; [7] 14% | [4]; at 50.0 µM 69% | [5]; [7] 7% | [5]; [8] 42% | [5]; at 50.0 µM 48%
active: [6]; at 50.0 µM 77.8% | [4]; [8] 77%

Cc1ccnc(N)c1
inactive: [6]; at 50.0 µM -10.2% and -13.3% and 9.05% | [1]; at 50.0 µM -3.4% and -17.8% and 11.4% | [2]; at 50.0 µM 2.2% and -19.4% and -6.3% | [3]; at 50.0 µM -34.4% and -28.6% and -33.6% | [4]; at 50.0 µM 0.95% and 7.15% and -8.9% | [5]; at 50.0 µM 1.35% and 16.1% and 1.85%

O=C1OC(=O)c2ccc([N+](=O)[O-])c3cccc1c23
inactive: [6]; [7] 0% | [6]; [8] 7% | [2]; [7] 2% | [2]; [8] 2% | [3]; [7] 3% | [3]; [8] 14% | [3]; at 50.0 µM 26.4% | [4]; [7] 0% | [4]; [8] 16% | [5]; [7] 0% | [5]; [8] 13%
active: [6]; at 50.0 µM 70.4% | [2]; at 50.0 µM 76.4% | [4]; at 50.0 µM 74.2% | [5]; at 50.0 µM 82.8%

O=C(Nc1ccccc1)O/N=C1/CCCC/C1=C\c1ccccc1
active: [6]; [8] 77% | [6]; at 50.0 µM 88.4% | [2]; [8] 86% | [2]; at 50.0 µM 88.3% | [3]; [8] 85% | [3]; at 50.0 µM 84.4% | [4]; [8] 87% | [4]; at 50.0 µM 81.6% | [5]; [8] 88% | [5]; at 50.0 µM 84.1%
inactive: [6]; [7] 26% | [2]; [7] 57% | [3]; [7] 65% | [4]; [7] 54% | [5]; [7] 35%
